From PubChem BioAssay
Hits are enriched below; roughly 1.1% of the tested compounds scored in any of these assays.
AMA1 RON2 block: inhibitors of Plasmodium falciparum AMA1-RON2 interaction | AlphaScreen AMA1-biotinylated RON2 peptide binding | Potency, µM (series often up to 58.2 µM), for the others: at the top dose activity change, negative = inhibition, most hits filed as inhibitors | 360,000 tested, 0.2% active | AID 720542;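 note: 0% = vehicle wells and -100% = peptide control; nearly all actives have a fitted effect of over 45% in size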
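AMA1 (3D7) with his tag at 25 nM final met compounds first, then biotinylated RON2 peptide at 25 nM; detection used donor plus acceptor beads, 10 µg/mL apiece, read by AlphaScreen after 30 min at room temperature.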
AmpC detergent: inhibitors of E. coli AmpC beta-lactamase with detergent | Potency, µM (top dose mostly 114 µM), for inactives: at the highest dose activity change, negative = inhibition, usual class: inhibitors | AmpC hydrolysis of nitrocefin, absorbance 480 nm, 0.01% Triton | 370,000 tested, 0.041% active | P00811;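 note: 0% = no-compound wells and -100% = no-enzyme wells; nearly all actives have a fitted effect of over 25% in size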
Target sequence (P00811 whole entry, looked up): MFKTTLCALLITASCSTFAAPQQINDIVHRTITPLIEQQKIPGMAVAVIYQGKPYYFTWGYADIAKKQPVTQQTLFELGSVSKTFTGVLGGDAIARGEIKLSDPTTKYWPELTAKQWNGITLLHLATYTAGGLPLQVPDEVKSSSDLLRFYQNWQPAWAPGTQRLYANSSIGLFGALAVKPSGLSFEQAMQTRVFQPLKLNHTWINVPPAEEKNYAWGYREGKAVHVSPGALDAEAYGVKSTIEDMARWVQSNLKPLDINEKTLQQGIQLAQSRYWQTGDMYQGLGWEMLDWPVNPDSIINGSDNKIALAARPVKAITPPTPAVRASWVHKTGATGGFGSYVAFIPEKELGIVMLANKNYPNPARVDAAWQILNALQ
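AmpC (5.3 nM in the dispensed reagent) in 20 mM phosphate pH 7.0 with 0.01% (detergent screen) or 0.0001% Triton X-100 was preincubated with compounds for 15 min at room temperature. Nitrocefin was then added from an 800 uM solution, and hydrolysis was followed at 480 nm.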
AmpC inh no detg: AmpC beta-lactamase inhibition without detergent; Potency, µM (titrated, usually from 57.1 µM), without a hit: at the top dose activity change, negative = inhibition, usual class: inhibitors; P00811; 330,000 tested, 0.52% active; AmpC nitrocefin hydrolysis, absorbance 480 nm, 0.0001% Triton;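 note: plate controls were no compound for no effect and no enzyme for full effect; nearly all actives have a fitted effect of over 20% in size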
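AmpC (5.3 nM in the dispensed reagent) in 20 mM phosphate pH 7.0 with 0.01% (detergent screen) or 0.0001% Triton X-100 was preincubated with compounds for 15 min at room temperature. Nitrocefin was then added from an 800 uM solution, and hydrolysis was followed at 480 nm.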
Giardia FBPA inh: blocks Giardia fructose-bisphosphate aldolase activity. A8B2U2. purified Giardia FBPA. Potency, µM (highest dose often 59.6 µM), without a hit: at the top dose activity, negative = inhibition, usual class: inhibitors. 290,000 tested, 0.71% active. AID 2451; note: nearly all actives have a fitted effect of over 55% in size
Target sequence (A8B2U2 whole entry, looked up): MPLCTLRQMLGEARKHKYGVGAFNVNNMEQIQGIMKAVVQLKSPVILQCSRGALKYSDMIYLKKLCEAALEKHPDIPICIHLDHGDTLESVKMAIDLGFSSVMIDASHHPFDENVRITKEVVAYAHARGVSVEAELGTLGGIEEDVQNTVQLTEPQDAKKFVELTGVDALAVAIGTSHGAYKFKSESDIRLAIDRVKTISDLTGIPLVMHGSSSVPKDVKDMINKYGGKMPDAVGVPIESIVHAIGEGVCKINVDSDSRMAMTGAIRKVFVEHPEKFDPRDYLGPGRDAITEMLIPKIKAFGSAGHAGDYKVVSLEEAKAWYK
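40 nM FBPA preincubated 10 min at RT with compound (up to 57.5 uM final), then substrate plus GAPDH/TPI/NAD/arsenate coupling and diaphorase/resazurin added. Fluorescence read after 20 min at RT, 525/598 nm.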
* hit, by the source's call; ? = inconclusive; . = no result shown; [ ] = remark or other dose. Calls come from the whole dose curve; as a rule, active = well fitted curve in the direction sought with a large enough effect; inconclusive = small, poorly fitted or top-dose-only effect, or another doubt; inactive = no such curve, though single readings can be large; an effect the other way counts as inactive or inconclusive. Unless noted, % is set by controls: 0 for no effect and ±100 for the full control effect; potency is the fitted concentration of half-maximal effect.

SMILES	AMA1 RON2 block	AmpC detergent	AmpC inh no detg	Giardia FBPA inh
Cc1ccc(C2CC(c3ccc(C)cc3)n3nc(N)nc3N2)cc1 (centres undefined)	9%	?	45µM*	6%
Oc1[nH]c2ccccc2c1N=NC(=S)NCCc1ccccc1	-5%	?	25µM*	3%
COc1ccc(NC(=O)Cn2c(C)cc3ccccc3c2=O)c(OC)c1	.	2%	.	.
CC(C)c1cc(Cn2c3ccccc3c(=O)n2C(C)Cn2cc(C3=CCCCC3)nn2)on1 (centres undefined)	-2%	.	.	.
COc1ccc(-c2csc(NC(=O)CSc3ccc(Br)cc3)n2)c(OC)c1	-16%	-1%	35µM*	0%
CCN(CC(=O)Nc1ccc(NC(C)=O)cc1)C(=O)/C=C/c1cn(-c2ccccc2)nc1-c1cccs1	-4%	?	25µM*	.
COc1ccc(NC(=O)Nc2cccc3c2O[C@H](CN(C)C(=O)Nc2ccc4c(c2)OCO4)[C@@H](C)CN([C@H](C)CO)C3=O)cc1	0%	.	156%	.
CN(C)c1ccc(C(=O)Nc2cccc(S(=O)(=O)N3CCCC3)c2)cc1	1%	-15%	28µM*	.
C=CCNC(=S)NC(=O)c1csc([N+](=O)[O-])c1	14%	2%	-26%	?
COc1ccc(CCNS(=O)(=O)c2ccc(F)c(C(=O)Nc3ccc(Cl)cc3)c2)cc1OC	.	-4%	.	.
Cc1cccc2c(=O)cc(CSCC(=O)Nc3ccc(Cl)cc3)[nH]c12	.	14%	.	.
O=C(O)CCCCC1CCSS1 (centres undefined)	9%	50µM*	16µM*	15%
O=c1c2ccccc2sn1-c1cccc(Cl)c1	-11%	.	.	.
O=c1c2ccccc2c(-c2ccc(O)cc2)nn1-c1cccc(C(F)(F)F)c1	-2%	2%	18µM*	-3%
N#CC(c1ccc(Cl)cc1)N1CCOCC1 (centres undefined)	1%	-7%	-9%	-29%
Cc1cccc(NC(=O)CSc2nc3[nH]ncc3c(=O)n2-c2ccccc2)c1	.	-13%	8.9µM*	7%
Cc1cc(C)cc(NC(=O)CN(c2cc(C(F)(F)F)ccc2Cl)S(=O)(=O)c2ccccc2)c1	.	16%	.	.
COc1ccccc1NC(=S)NNC(=O)c1ccncc1	-4%	?	-5%[11.4 µM]	-3%
CC(C)(C)C1CCC2(CC1)Nc1cccc3cccc(c13)N2	-7%	?	13µM*	-1%
Oc1cc(-c2ccccc2)c2ccccc2c1	-2%	-6%	-29%	5.6µM*
CC(C)CNS(=O)(=O)c1ccc(CCC(=O)N2CCOCC2)cc1	-10%	4%	0.22µM*	1%
CCOC(=O)C1=C(Cc2ccc(Cl)cc2)C(=O)c2ccccc2C1=O	?	-15%	-45%	2.5µM*
Cc1ccc(C)c(NC(=O)CSc2nnc(-c3ccccc3)o2)c1	6%	?	40µM*	4%
CN(C)c1ccc(C=C2C=C(c3ccccc3)OC2=O)cc1	8.9µM*	.	.	.
Cc1ccc(S(=O)(=O)/N=C2/C=C(Sc3ncn[nH]3)C(=O)c3ccccc32)c(C)c1	.	-18%	25µM*	1.6µM*
SMILES	AMA1 RON2 block	AmpC detergent	AmpC inh no detg	Giardia FBPA inh
N#Cc1c(-c2c(Cl)cccc2Cl)noc1/C=C/Nc1ccc(C(=O)O)cc1	14%	2%	18µM*	13%
N#Cc1cccc(NC(=O)N2CC3(CCN(C(=O)c4cc(C(F)(F)F)cc(C(F)(F)F)c4)CC3)C2)c1	.	.	.	-3%
CCOc1ccccc1NC(=O)C(C)Sc1nc2c(c(=O)[nH]1)CCCC2 (centres undefined)	.	-2%	.	.
COC(=O)c1c(NC(=O)CN2C(=O)NC3(CCC(C(C)(C)C)CC3)C2=O)sc2c1CCCCC2 (centres undefined)	0%	2%	-35%	0%
CCN(CC)S(=O)(=O)c1cccc(C(=O)N/N=C/c2ccc(O)c(O)c2O)c1	-6%[11.6 µM]	-9%	20µM*	4.5µM*
OC[C@@H]1CN(Cc2ccc(-c3ccccc3)cc2)C[C@H](n2cnc3c(N4CCOCC4)ncnc32)O1	-26%	.	.	.
CCCOc1ccc(C(C)=O)cc1Cc1c(O)[nH]c(=S)[nH]c1=O	5%	4%	-34%	?
c1ccc(N=Nc2ccc3cccccc2-3)cc1	4.5µM*	.	.	.
COc1ccc(Cl)cc1NC(=O)c1c(NCc2cccnc2)sc2c1CCC(C)C2 (centres undefined)	.	2%	.	.
O=C(O)Cn1c(C(=O)Nc2nc(-c3ccccc3Cl)cs2)cc2ccccc21	.	.	.	-11%
Nc1cc(-c2ccncc2)c[nH]c1=O	8%	?	-16%	1.8µM*
O=C(CCN1C(=O)/C(=C/c2ccc(F)cc2)SC1=S)NC1C=CS(=O)(=O)C1 (centres undefined)	8%	1%	-2%	.
N#CCC(=O)Nc1ccc(C(=O)OCC(=O)N=c2sccn2Cc2ccccc2Cl)cc1	4%	-14%	10µM*	.
Fc1ccc(-[n+]2nc(Nc3ccccc3)sc2-c2c3ccccc3cc3ccccc23)cc1	?	4%	-7%	22µM*
CC(C)NS(=O)(=O)c1ccc(OCC(=O)N2CCN(c3ccccc3F)CC2)cc1	.	28%	.	.
Cc1cc2c(NC(=O)Nc3ccccc3)cccc2nn1	0%	12%	-25%	5µM*
Cc1ccc(C2CC(c3ccc(Cl)cc3)n3nc(N)nc3N2)cc1 (centres undefined)	6%	?	-22%	9%
CC(C)(C)c1ccc(OCc2ccc(C(=O)N/N=C/c3ccc(O)c(O)c3)cc2)cc1	12%	-1%	14µM*	-21%
S=c1[nH]nc(-c2cccs2)n1/N=C/c1cn(-c2ccccc2)nc1-c1ccccc1	58%	-6%	4µM*	-1%
CN(C)S(=O)(=O)c1cccc(NC(=O)COc2ccccc2C(=O)NCc2ccccc2)c1	8%	0%	-29%	.
CCOc1ccc(N2C(=O)/C(=C/c3ccco3)C(=O)NC2=S)cc1	4µM*	?	13µM*	8%
CCN1/C(=C\C(=S)Nc2ccccc2)Sc2ccccc21	39%	1%	-38%	-9%
O=C1C(Nc2ccccc2)=C/C(=N/S(=O)(=O)c2cccs2)c2ccccc21	?	-5%	10µM*	?
Cc1cccc(NC(=O)c2cnc3sccn3c2=O)c1C	.	?	2.8µM*	2%
CCOC(=O)N1CCC(c2cc(=O)n3[nH]cc(C(=O)OC)c3n2)CC1	7%	?	7.9µM*	-8%
NC(=S)N/N=C/c1cn(CCC(=O)O)nc1-c1cccc(Br)c1	152%	3%	-21%	?
CCOc1ccc(NC(=O)C(C)Sc2nnc(C)n2C)cc1 (centres undefined)	-1%	?	3.5µM*	0%
Cc1ccc(OCCN2CCNCC2)c([N+](=O)[O-])c1	-29%	-9%	-7%	-25%
Cc1ccc(S(=O)(=O)Nc2cccc(-c3ccc(N4CCCCCC4)nn3)c2)cc1	-11%	-13%	0.71µM*	4%
COc1cc(/C=C/C(=O)N2C(=O)c3cccc(N)c3C2=O)cc(OC)c1OC	0%	1%	-17%	9%
